Measurements taken from PubChem BioAssay (EPA / NIEHS).
Values joined by “and” are separate entries in the source; they are usually repeats but may differ in a detail not shown here. Equal entries are not always repeated. Results filed as inconclusive are left out. Some structures have more than one record in an assay (separate samples or runs), and their calls can disagree. Active and inactive are the calls of the source. How the source made its calls, unless noted: active means hit-call score of the fitted dose curve at least 0.9, where 1 is the maximum; inconclusive means response in the unintended direction; inactive means score below 0.9.

Tests used:
[1] = target: Estrogen receptor beta (Homo sapiens) (UniProt Q92731); assay: OT_ER_ERbERb_1440: Odyssey Thera (OT) 24-hour HEK293T Protein-Complementation Assay for Estrogen Receptor-beta/-beta Homodimer (AID 2283380);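 further: scored as signal increase over DMSO baseline for both agonists and antagonists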
Method in brief: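 HEK293T cells stably expressing ER beta LBD (aa 310-547) homodimer fragment-complementation reporter, dosed 24 h. Cells formaldehyde-fixed, Draq5-stained; gain in nuclear (agonist) or nuclear plus cytoplasmic (antagonist) fluorescence versus DMSO read by laser scanning cytometry.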

[2] = target: Estrogen receptor (Homo sapiens) (UniProt P03372); assay: OT_ERa_GFPERaERE_0480: Odyssey Thera (OT) 8-hour HeLa Transcription Induction Assay for Estrogen Receptor (AID 2283381; active means hit-call score of the fitted dose curve at least 0.9, where 1 is the maximum; inactive means score below 0.9)
Method in brief: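 An 8 h HeLa transcription-induction format with a GFP reporter under ERE control, read by fluorescence microscopy; single endpoint fitted positively with DMSO as baseline.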

[3] = target: Estrogen receptor (Homo sapiens) (UniProt P03372); assay: OT_ERa_GFPERaERE_0120: Odyssey Thera (OT) 2-hour HeLa Transcription Induction Assay for Estrogen Receptor (AID 2283382)
Method in brief: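 Two-hour compound treatment of HeLa cells preceded microscopy imaging of an inducible fluorescent reporter. Image-based quantification gave one endpoint, analysed for signal increase relative to DMSO controls.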

[4] = target: Retinoic acid receptor RXR-alpha (Homo sapiens) (UniProt P19793); assay: OT_NURR1_NURR1RXRa_1440: Odyssey Thera (OT) 24-hour HEK293T Protein Complementation Assay for Nurr1/retinoid X receptor (RXR) (AID 2283386)
Method in brief: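 Cell-based binding reporter: HEK293T cells, 24 h exposure, fluorescence-detected fragment complementation, DMSO as baseline.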

[5] = target: Peroxisome proliferator-activated receptor gamma (Homo sapiens) (UniProt P37231); assay: OT_PPARg_PPARgSRC1_0480: Odyssey Thera (OT) 8-hour Protein-Complementation Assay for Peroxisome Proliferator-activated Receptor Gamma / SRC-1 Co-activator (AID 2283387)
Method in brief: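 HEK293T transiently transfected with PPARg and SRC-1 fused to Venus YFP fragments, compounds 8 h at 37C. Fixed, Draq5-stained cells imaged; nuclear/cytoplasmic 488 nm fluorescence ratio over at least 350 cells per image; gain fitted versus DMSO.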

[6] = target: Peroxisome proliferator-activated receptor gamma (Homo sapiens) (UniProt P37231); assay: OT_PPARg_PPARgSRC1_1440: Odyssey Thera (OT) 24-hour Protein-Complementation Assay for Peroxisome Proliferator-activated Receptor Gamma/ SRC-1 Co-activator (AID 2283388)
Method in brief: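 HEK293T transiently transfected with PPARg/SRC-1 split-Venus YFP fusions 48 h before dosing, then treated 24 h at 37C. Fixed cells imaged; nuclear/cytoplasmic 488 nm fluorescence ratio, gain of signal versus DMSO.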

[7] = target: Bile acid receptor (Homo sapiens) (UniProt Q96RI1); assay: OT_FXR_FXRSRC1_1440: Odyssey Thera (OT) 24-hour HEK293T Protein-Complementation Assay for Farnesoid X receptor/SRC-1 Co-activator (AID 2283384)
Method in brief: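 Single endpoint, analysed for increased fluorescence against DMSO controls. HEK293T cells carrying FXR and SRC-1 linked to complementary reporter halves were exposed to chemicals for 24 h before reading.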

[8] = target: Retinoic acid receptor RXR-alpha (Homo sapiens) (UniProt P19793); assay: OT_NURR1_NURR1RXRa_0480: Odyssey Thera (OT) 8-hour HEK293T Protein Complementation Assay for Nurr1/retinoid X receptor (RXR) (AID 2283385)
Method in brief: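 Gain in fluorescent complementation signal over DMSO, measured 8 hours after chemical dosing of human kidney HEK293T cells, indicated enhanced Nurr1–RXRα association.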

[9] = CEETOX_H295R_11DCORT: CeeTox H295R High-throughput Steroidogenesis Assay for 11-Deoxycortisol (11DCORT) (AID 2283432; active means hit-call score of the fitted dose curve at least 0.9, where 1 is the maximum; inactive means score below 0.9;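 on AC50: human adrenal H295R cells prestimulated with 10 µM forskolin for 48 h; 11-deoxycortisol secreted into the medium measured by LC-MS/MS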); conditions: actives raise or lower the signal
Method in brief: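 H295R cells prestimulated 48 h with 10 uM forskolin, then exposed 48 h to chemical in 0.1% DMSO. 11-Deoxycortisol in medium quantified by HPLC-MS/MS after MTBE extraction; bidirectional fit versus DMSO. MTT viability read in same wells.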

[10] = target: Agonist Androgen Response Element (ARE), AR (gene 367) (UniProt P10275); assay: OT_AR_ARELUC_AG_1440: Odyssey Thera (OT) 24-hour CHO-K1 Luciferase Assay for Agonist Androgen Response Element (ARE) (AID 2283379)
Method in brief: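 Gain-of-signal reporter endpoint: cells (CHO-K1, hamster) are treated 24 h, luciferin/ATP reagent added, and luminescence compared with DMSO baseline.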

Measured: AC50

Chain of Agonist Androgen Response Element (ARE), AR (gene 367) (P10275 whole entry, looked up): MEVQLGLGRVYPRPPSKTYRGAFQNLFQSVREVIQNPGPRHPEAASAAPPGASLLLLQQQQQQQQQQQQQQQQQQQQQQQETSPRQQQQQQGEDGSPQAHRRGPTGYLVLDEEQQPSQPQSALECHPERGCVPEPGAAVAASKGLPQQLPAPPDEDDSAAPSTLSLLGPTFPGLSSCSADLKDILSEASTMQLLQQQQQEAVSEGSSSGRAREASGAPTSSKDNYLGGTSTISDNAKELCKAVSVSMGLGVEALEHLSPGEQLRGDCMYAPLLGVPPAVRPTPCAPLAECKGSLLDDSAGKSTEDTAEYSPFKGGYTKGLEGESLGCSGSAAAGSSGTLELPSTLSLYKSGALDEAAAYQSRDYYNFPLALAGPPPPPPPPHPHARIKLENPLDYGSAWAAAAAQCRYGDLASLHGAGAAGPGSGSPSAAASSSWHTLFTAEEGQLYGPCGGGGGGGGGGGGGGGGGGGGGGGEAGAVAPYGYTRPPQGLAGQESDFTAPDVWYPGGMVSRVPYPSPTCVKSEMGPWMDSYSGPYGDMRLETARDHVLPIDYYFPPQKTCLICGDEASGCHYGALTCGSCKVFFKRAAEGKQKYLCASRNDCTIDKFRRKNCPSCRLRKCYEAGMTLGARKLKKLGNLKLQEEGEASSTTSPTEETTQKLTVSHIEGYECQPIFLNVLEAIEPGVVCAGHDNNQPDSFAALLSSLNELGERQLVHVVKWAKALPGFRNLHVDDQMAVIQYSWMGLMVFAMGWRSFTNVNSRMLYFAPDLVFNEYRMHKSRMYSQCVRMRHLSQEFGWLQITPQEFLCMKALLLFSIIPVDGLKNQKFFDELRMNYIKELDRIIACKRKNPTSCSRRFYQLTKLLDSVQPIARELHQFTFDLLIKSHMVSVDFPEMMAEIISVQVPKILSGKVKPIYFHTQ
Chain of Estrogen receptor (Homo sapiens) (P03372 whole entry, looked up): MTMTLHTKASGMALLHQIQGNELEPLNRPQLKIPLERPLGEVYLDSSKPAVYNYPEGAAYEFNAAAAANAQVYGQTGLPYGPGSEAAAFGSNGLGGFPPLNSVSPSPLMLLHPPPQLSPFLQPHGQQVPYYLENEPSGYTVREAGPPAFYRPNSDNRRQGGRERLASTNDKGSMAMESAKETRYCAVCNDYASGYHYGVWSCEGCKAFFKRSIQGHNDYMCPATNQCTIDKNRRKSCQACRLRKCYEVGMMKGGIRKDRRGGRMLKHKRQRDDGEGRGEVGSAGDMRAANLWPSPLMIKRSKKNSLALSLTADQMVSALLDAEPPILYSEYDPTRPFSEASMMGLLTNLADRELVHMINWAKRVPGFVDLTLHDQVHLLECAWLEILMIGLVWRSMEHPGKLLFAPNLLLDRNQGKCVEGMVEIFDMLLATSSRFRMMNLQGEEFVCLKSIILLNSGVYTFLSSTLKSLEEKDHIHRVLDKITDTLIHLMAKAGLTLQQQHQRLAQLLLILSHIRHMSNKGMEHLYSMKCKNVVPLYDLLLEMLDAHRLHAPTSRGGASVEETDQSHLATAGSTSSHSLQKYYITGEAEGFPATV
Chain of Bile acid receptor (Homo sapiens) (Q96RI1 whole entry, looked up): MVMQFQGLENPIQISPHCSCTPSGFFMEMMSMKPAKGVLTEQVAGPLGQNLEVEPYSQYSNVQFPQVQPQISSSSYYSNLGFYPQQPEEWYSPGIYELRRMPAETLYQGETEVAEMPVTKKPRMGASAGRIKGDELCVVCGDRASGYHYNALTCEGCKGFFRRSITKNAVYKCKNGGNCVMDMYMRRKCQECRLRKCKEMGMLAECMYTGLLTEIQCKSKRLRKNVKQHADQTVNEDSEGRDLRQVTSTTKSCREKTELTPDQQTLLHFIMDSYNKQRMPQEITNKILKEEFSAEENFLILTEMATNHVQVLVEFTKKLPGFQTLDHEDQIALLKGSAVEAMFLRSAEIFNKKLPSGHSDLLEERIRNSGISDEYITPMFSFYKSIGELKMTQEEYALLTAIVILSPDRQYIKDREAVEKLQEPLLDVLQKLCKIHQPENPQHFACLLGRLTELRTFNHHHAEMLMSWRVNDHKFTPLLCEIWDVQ
Chain of Retinoic acid receptor RXR-alpha (Homo sapiens) (P19793 whole entry, looked up, the tested form may be a part): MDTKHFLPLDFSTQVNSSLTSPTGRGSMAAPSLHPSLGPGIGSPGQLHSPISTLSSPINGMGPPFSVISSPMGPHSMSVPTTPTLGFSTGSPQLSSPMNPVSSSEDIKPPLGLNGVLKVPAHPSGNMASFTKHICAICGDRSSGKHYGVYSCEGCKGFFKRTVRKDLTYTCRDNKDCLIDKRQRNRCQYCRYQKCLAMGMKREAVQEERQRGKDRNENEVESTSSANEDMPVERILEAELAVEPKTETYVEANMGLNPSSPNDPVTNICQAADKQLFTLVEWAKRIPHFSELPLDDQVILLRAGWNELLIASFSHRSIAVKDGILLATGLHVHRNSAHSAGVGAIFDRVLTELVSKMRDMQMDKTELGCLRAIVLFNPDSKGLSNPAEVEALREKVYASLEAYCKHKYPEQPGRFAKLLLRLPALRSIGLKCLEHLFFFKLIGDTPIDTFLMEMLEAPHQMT
Chain of Estrogen receptor beta (Homo sapiens) (Q92731 whole entry, looked up, the tested form may be a part): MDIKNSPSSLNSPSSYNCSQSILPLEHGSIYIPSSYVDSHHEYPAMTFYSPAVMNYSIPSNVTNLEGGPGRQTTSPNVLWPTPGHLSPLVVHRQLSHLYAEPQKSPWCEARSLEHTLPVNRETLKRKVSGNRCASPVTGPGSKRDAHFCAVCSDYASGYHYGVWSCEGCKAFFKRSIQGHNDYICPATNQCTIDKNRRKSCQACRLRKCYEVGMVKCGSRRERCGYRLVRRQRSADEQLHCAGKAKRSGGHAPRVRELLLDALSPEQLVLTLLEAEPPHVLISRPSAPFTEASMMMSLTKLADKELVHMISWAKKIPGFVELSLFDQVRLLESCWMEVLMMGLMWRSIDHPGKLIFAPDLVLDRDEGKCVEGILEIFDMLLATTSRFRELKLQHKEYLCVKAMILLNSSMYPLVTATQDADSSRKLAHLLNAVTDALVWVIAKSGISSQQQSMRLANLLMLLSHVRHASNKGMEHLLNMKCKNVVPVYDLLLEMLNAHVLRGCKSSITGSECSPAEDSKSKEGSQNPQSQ
Chain of Peroxisome proliferator-activated receptor gamma (Homo sapiens) (P37231 whole entry, looked up, the tested form may be a part): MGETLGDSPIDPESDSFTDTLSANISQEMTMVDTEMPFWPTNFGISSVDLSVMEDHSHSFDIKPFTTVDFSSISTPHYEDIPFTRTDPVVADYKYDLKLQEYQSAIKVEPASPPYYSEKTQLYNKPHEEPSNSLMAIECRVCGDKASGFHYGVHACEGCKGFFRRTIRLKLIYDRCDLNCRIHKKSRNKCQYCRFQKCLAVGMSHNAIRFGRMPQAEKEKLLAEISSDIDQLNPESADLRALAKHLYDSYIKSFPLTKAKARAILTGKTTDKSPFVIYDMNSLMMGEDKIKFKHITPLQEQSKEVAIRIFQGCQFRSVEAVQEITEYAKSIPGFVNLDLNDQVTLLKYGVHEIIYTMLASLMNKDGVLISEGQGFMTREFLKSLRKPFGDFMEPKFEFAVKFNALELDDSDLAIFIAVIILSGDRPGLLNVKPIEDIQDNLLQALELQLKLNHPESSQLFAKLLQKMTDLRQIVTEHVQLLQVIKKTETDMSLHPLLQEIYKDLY

CCCCc1ccccc1
inactive: [1] | [2] | [3] | [4] | [5] | [6]

CCOC(=O)c1ccccc1N
not listed: [8] | [9] | [10]
inactive: all other assays above

Cc1ccc([N+](=O)[O-])cc1C
not listed: [9] | [10]
inactive: all other assays above

CCCCc1ccc(O)cc1
active: [1] 19.6 µM | [7] 67.9 µM
not listed: [8] | [10]
inactive: all other assays above

CCCCN(CCCC)SN(C)C(=O)Oc1cccc2c1OC(C)(C)C2
inactive: [1] | [2] | [3] | [4] | [5] | [6]
active: [4] 84.7 µM

CCOP(=S)(Oc1ccc([N+](=O)[O-])cc1)c1ccccc1 (configuration not stated)
inactive: [1] | [8] | [4] | [5] | [6]
active: [2] 12.7 µM | [3] 18.4 µM

CCCCC(CC)COP(=O)(Oc1ccccc1)Oc1ccccc1 (configuration not stated)
active: [4] 82.1 µM
not listed: [5] | [8] | [9]
inactive: all other assays above

O=[N+]([O-])c1ccccc1
inactive: [1] | [2] | [3] | [4] | [5] | [6]

CCOP(=S)(OCC)SCSCC
inactive: [1] | [2] | [3] | [7] | [5] | [6]

[N-]=[N+]=[N-]
inactive: [10] | [2] | [3] | [5] | [6]

CC(Cc1ccc(OCC(=O)O)cc1)NCC(O)c1csc(C(F)(F)F)n1 (configuration not stated)
inactive: [1] | [2] | [3] | [4] | [5] | [6]

COCCOCCO
not listed: [7] | [9] | [10]
inactive: all other assays above

CC1(C)CN=C(NN=C(/C=C/c2ccc(C(F)(F)F)cc2)/C=C/c2ccc(C(F)(F)F)cc2)NC1
inactive: [10] | [1] | [2] | [3] | [5] | [6]

FC(F)(F)c1ccc(Cl)cc1
not listed: [7] | [9] | [10]
inactive: all other assays above

c1cc2c3c(cccc3c1)CC2
not listed: [7] | [8] | [9]
inactive: all other assays above

CCC(C)(C)c1ccc(O)cc1
active: [1] 4.88 µM | [2] 1.32 µM | [3] 0.619 µM | [4] 66.4 µM
inactive: [7] | [5] | [6] | [9]

CCC1(c2ccccc2)C(=O)N=C(O)NC1=O (configuration not stated)
inactive: [1] | [2] | [3] | [4] | [5] | [6]

O=C(O)C1C(C(=O)O)C2(Cl)C(Cl)=C(Cl)C1(Cl)C2(Cl)Cl (configuration not stated)
inactive: [1] | [2] | [3] | [7]

CCCN(CCC)c1c([N+](=O)[O-])cc(C(C)C)cc1[N+](=O)[O-]
active: [1] 7.26 µM | [2] 12.2 µM | [4] 80.9 µM
inactive: [3] | [4] | [5] | [6]

ClC(Cl)(Cl)c1ccccc1
inactive: [1] | [2] | [3] | [7]

O=S1(=O)OCC2C(CO1)C1(Cl)C(Cl)=C(Cl)C2(Cl)C1(Cl)Cl (configuration not stated)
active: [7] 50 µM | [9] 7.28 µM
inactive: [1] | [2] | [3] | [5] | [6]

CCCCN(CC)C(=O)SCCC
not listed: [4] | [8] | [9]
inactive: all other assays above

CCCCC(CC)COC(=O)c1c(Br)c(Br)c(Br)c(Br)c1C(=O)OCC(CC)CCCC (configuration not stated)
not listed: [8] | [9] | [10]
inactive: all other assays above

CCN(CC)c1ccccc1
not listed: [8] | [9]
inactive: all other assays above

ClC1=C(Cl)C2(Cl)C3C(Cl)C(Cl)CC3C1(Cl)C2(Cl)Cl (configuration not stated)
inactive: [10] | [1] | [2] | [3] | [5] | [6]

CO/N=C(/C(=O)OC)c1ccccc1COc1ccccc1C
inactive: [10]
active: [2] 15.7 µM | [3] 21.9 µM | [7] 12.4 µM | [9] 3.98 µM

O=NN1CCCC1
active: [1] 50 µM
not listed: [4] | [9] | [10]
inactive: all other assays above

CCCCCCCc1ccc(O)cc1
inactive: [10] | [1] | [2] | [3] | [4] | [5] | [6]
active: [1] 12.7 µM and 12.5 µM and 12.6 µM | [4] 50 µM

Cc1ccc(O)cc1C
inactive: [1] | [2] | [3] | [4]

Nc1ccc2ccccc2c1
inactive: [1] | [2] | [3] | [4] | [5] | [6]

CCOS(=O)(=O)OCC
inactive: [1] | [2] | [3] | [4] | [5] | [6]

CCNc1nc(Cl)nc(NC(C)(C)C)n1
inactive: all assays above

CC(C)(C)N(NC(=O)c1ccc(Cl)cc1)C(=O)c1ccccc1
not listed: [8] | [9]
inactive: all other assays above

Cc1ccc(N)cc1N
not listed: [8] | [10]
inactive: all other assays above

O=P(OCC(Br)CBr)(OCC(Br)CBr)OCC(Br)CBr (configuration not stated)
active: [7] 29 µM | [4] 73.9 µM
not listed: [8] | [9]
inactive: all other assays above

CC(Cl)(Cl)C(=O)O
not listed: [7] | [9] | [10]
inactive: all other assays above

CC(C)(C)OOC(C)(C)C
inactive: [1] | [2] | [3] | [4] | [5] | [6]

OCC1CO1 (configuration not stated)
inactive: [2] | [3] | [7] | [4] | [5] | [6]

COC(N)=O
inactive: [1] | [2] | [3] | [4] | [5] | [6]

O=C(O)CF
inactive: [1] | [2] | [3] | [5] | [6]

CCOP(=S)(NC(C)C)Oc1ccccc1C(=O)OC(C)C (configuration not stated)
active: [9] 12.8 µM

O=P1(N(CCCl)CCCl)NCCCO1 (configuration not stated)
inactive: [1] | [2] | [3] | [4] | [5] | [6]

CCCCN(CCCC)N=O
inactive: [1] | [2] | [3] | [4] | [5] | [6]

c1ccc2c(c1)sc1ccccc12
inactive: [2] | [3] | [5] | [6]

CCOP(=S)(OCC)SCn1nnc2ccccc2c1=O
inactive: [9]

O=C(O)C(Cl)Cl
inactive: [2] | [3] | [4] | [5] | [6]

Cc1cccc(N)c1
inactive: [2] | [3] | [5] | [6]

Nc1ccc(Cl)cc1
active: [4] 2.33 µM
inactive: [2] | [3] | [8] | [4] | [5] | [6] | [9]

CC(C)Nc1ccc(Nc2ccccc2)cc1
inactive: [9]

ClC(Cl)=C(c1ccc(Cl)cc1)c1ccccc1Cl
inactive: [9]

CCOC(=O)c1ccccc1C(=O)OCC
inactive: [2] | [3] | [8] | [4] | [5] | [6]

O=S(=O)(c1ccc(O)cc1)c1ccc(O)cc1
active: [1] 39.5 µM | [2] 12.6 µM | [3] 51.9 µM | [9] 19.1 µM
inactive: [5] | [6]

Oc1ccc(I)cc1
inactive: [9]

Nc1cc2c3c(c1)C(c1ccccc1)=N[C@@H](NC(=O)c1cccnc1)C(=O)N3CC2
active: [9] 62 µM
not listed: [7] | [8] | [10]
inactive: all other assays above

O=P(Oc1ccccc1)(Oc1ccccc1)Oc1ccccc1
active: [2] 12.4 µM | [3] 7.54 µM | [9] 2.92 µM
inactive: [7] | [4] | [5] | [6]

CSC(C)(C)C=NO
inactive: [2] | [3] | [5] | [6]

c1ccc2c(c1)Nc1ccccc1S2
inactive: [1] | [2] | [3] | [4] | [5] | [6]

c1nc[nH]n1
inactive: [1] | [2] | [3] | [4] | [5] | [6]

CC(=O)c1ccc(-c2ccccc2)cc1
inactive: [9]

O=C(CBr)OCc1ccccc1
inactive: [1] | [2] | [3] | [4] | [5] | [6]

CCCCOCCOP(=O)(OCCOCCCC)OCCOCCCC
not listed: [7] | [8] | [10]
inactive: all other assays above

ClC(Cl)c1ccccc1
inactive: [2] | [3] | [5] | [6]

O=c1ssc(Cl)c1Cl
inactive: [2] | [3] | [5] | [6]
active: [7] 11.4 µM

Nc1ccc([N+](=O)[O-])cc1Cl
inactive: [9]

N#Cc1c(-c2ccc(Cl)cc2)[nH]c(C(F)(F)F)c1Br
active: [9] 0.37 µM

CN(C)C(=O)Cl
inactive: [2] | [3] | [5] | [6]

O=[N+]([O-])c1ccc(Cl)c(Cl)c1
inactive: [2] | [3] | [7] | [5] | [6]

COP(N)(=S)OC
inactive: [9]

CC(C)(C)c1ccc(O)cc1
inactive: [4] | [5] | [6]

CCCCOCC1CO1 (configuration not stated)
inactive: [2] | [3] | [8] | [4] | [5] | [6]

c1ccc(OP(Oc2ccccc2)Oc2ccccc2)cc1
not listed: [7] | [8] | [10]
inactive: all other assays above

CCOc1ccc(C(C)(C)COCc2cccc(Oc3ccccc3)c2)cc1
inactive: [1] | [2] | [3] | [4] | [5] | [6]
